PubChem BioAssay (EPA / NIEHS)
Activity calls are given as the source filed them. The calls were made as follows: active = hit-call score of the fitted dose curve at least 0.9, where 1 is the maximum; inactive = score below 0.9.

What was measured:
Settings in all cases: mRNA level, 48 h; actives raise or lower the signal
[1] = read-out: ABC Transporter (ABCB11), ABCB11 (gene 8647); experiment: LTEA_HepaRG_ABCB11: Life Technologies and Expression Analysis (LTEA) Assay for ABC Transporter (ABCB11) using HepaRG (AID 2283463)
Summary of the method: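 Differentiated human HepaRG cells in serum-free induction medium, dosed in duplicate for 48 h. Eight-point half-log series from 100 uM in 0.5% DMSO; ABCB11 mRNA by qRT-PCR, normalized to ACTB, GAPDH, POLR2A, fitted bidirectionally versus DMSO.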

[2] = read-out: ABC Transporter (ABCC2), ABCC2 (gene 1244); experiment: LTEA_HepaRG_ABCC2: Life Technologies and Expression Analysis (LTEA) Assay for ABC Transporter (ABCC2) using HepaRG (AID 2283464)
Summary of the method: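 HepaRG, 48 h post-plating; serum-free induction medium; cpd 8-pt, 100 uM top, half-log, 0.5% DMSO, duplicate, 48 h. Readout: ABCC2 mRNA by qRT-PCR, norm. ACTB/GAPDH/POLR2A. Bidirectional fit vs DMSO baseline.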

[3] = read-out: Broad substrate specificity ATP-binding cassette transporter ABCG2 (Homo sapiens) (UniProt Q9UNQ0); experiment: LTEA_HepaRG_ABCG2: Life Technologies and Expression Analysis (LTEA) Assay for ABC Transporter (ABCG2) using HepaRG (AID 2283465)
Summary of the method: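 Differentiated HepaRG cells were exposed for 48 h in serum-free induction medium to 8 half-log concentrations, top 100 uM, in 0.5% DMSO. ABCG2 mRNA was measured by qRT-PCR, normalized to ACTB, GAPDH and POLR2A, with bidirectional fitting versus DMSO.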

[4] = read-out: ATP-citrate lyase (ACLY), ACLY (gene 47); experiment: LTEA_HepaRG_ACLY: Life Technologies and Expression Analysis (LTEA) Assay for ATP-citrate lyase (ACLY) using HepaRG (AID 2283466)
Summary of the method: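 Differentiated HepaRG cells exposed 48 h in serum-free induction medium to eight half-log concentrations up to 100 uM in 0.5% DMSO, duplicates. Transcript measured by Fluidigm TaqMan qRT-PCR, normalized to ACTB, GAPDH, POLR2A; bidirectional fit versus DMSO.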

[5] = read-out: Peroxisomal acyl-coenzyme A oxidase 1 (ACOX1) gene, ACOX1 (gene 51); experiment: LTEA_HepaRG_ACOX1: Life Technologies and Expression Analysis (LTEA) Assay for Peroxisomal acyl-coenzyme A oxidase 1 (ACOX1) gene using HepaRG (AID 2283467)
Summary of the method: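 HepaRG cells, plated 48 h then switched to serum-free induction medium, were exposed in duplicate for 48 h to 8-point half-log concentrations up to 100 uM in 0.5% DMSO. ACOX1 mRNA was measured by qRT-PCR, normalized to ACTB/GAPDH/POLR2A, and fitted bidirectionally versus DMSO.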

[6] = read-out: Alkaline Phosphatase, Placental (ALPP) gene, ALPP (gene 250); experiment: LTEA_HepaRG_ALPP: Life Technologies and Expression Analysis (LTEA) Assay for Alkaline Phosphatase, Placental (ALPP) gene using HepaRG (AID 2283468)
Summary of the method: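 HepaRG, 48 h plating then 48 h dosing, serum-free induction medium, 0.5% DMSO. 8 conc, half-log, max 100 uM, duplicates. Endpoint: ALPP transcript by qRT-PCR, housekeeping-normalized; gain or loss fitted vs DMSO.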

[7] = read-out: Bcl-2 (BAD) gene, BAD (gene 572); experiment: LTEA_HepaRG_BAD: Life Technologies and Expression Analysis (LTEA) Assay for Bcl-2 (BAD) gene using HepaRG (AID 2283469)
Summary of the method: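 Differentiated HepaRG cells were exposed in duplicate in 0.5% DMSO for 48 h to eight-point half-log concentrations up to 100 uM. BAD mRNA was measured by Fluidigm TaqMan qRT-PCR, normalized to ACTB, GAPDH and POLR2A, and fitted bidirectionally against DMSO.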

[8] = read-out: adenosine kinase (ADK) gene, ADK (gene 132); experiment: LTEA_HepaRG_ADK: Life Technologies and Expression Analysis (LTEA) Assay for adenosine kinase (ADK) gene using HepaRG (AID 2283471)
Summary of the method: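 ADK expression quantified by qRT-PCR, normalised to three housekeeping genes, after 48 h exposure of HepaRG cells to eight concentrations (top 100 uM, half-log steps, duplicate, 0.5% DMSO). Up- or down-regulation fitted relative to vehicle.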

[9] = read-out: Alpha-fetoprotein (AFP) gene, AFP (gene 174); experiment: LTEA_HepaRG_AFP: Life Technologies and Expression Analysis (LTEA) Assay for Alpha-fetoprotein (AFP) gene using HepaRG (AID 2283472)
Summary of the method: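 After a 48 h plating period, cells are moved to serum-free induction medium and dosed in duplicate (100 uM maximum, half-log dilutions, 0.5% DMSO) for another 48 h. Total RNA goes to TaqMan qRT-PCR; AFP signal is housekeeping-normalized.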

[10] = read-out: BCL2L11 (gene 10018); experiment: LTEA_HepaRG_BCL2L11: Life Technologies and Expression Analysis (LTEA) Assay for Bcl-2 (BCL2L11) gene using HepaRG (AID 2283473)
Summary of the method: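 Read-out is BCL2L11 transcript level by qRT-PCR, normalized to three housekeeping genes and fitted bidirectionally against 0.5% DMSO vehicle. HepaRG cells received chemicals for 48 h in serum-free induction medium, 100 uM down in half-log dilutions.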

[11] = read-out: Apolipoprotein A-V (APOA5) gene, APOA5 (gene 116519); experiment: LTEA_HepaRG_APOA5: Life Technologies and Expression Analysis (LTEA) Assay for Apolipoprotein A-V (APOA5) gene using HepaRG (AID 2283474)
Summary of the method: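 Readout is APOA5 transcript level by qRT-PCR on Fluidigm dynamic arrays, normalized to three housekeeping genes. HepaRG cultures received chemicals for 48 h at up to 100 uM (half-log steps, 0.5% DMSO), with gain or loss scored relative to DMSO.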

[12] = read-out: Apoptosis regulator Bcl-2 (Homo sapiens) (UniProt P10415); experiment: LTEA_HepaRG_BCL2: Life Technologies and Expression Analysis (LTEA) Assay for Bcl-2 gene using HepaRG (AID 2283475)
Summary of the method: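 Expression change of BCL2 mRNA in HepaRG after 48 h dosing, quantified by TaqMan qRT-PCR against three endogenous controls. Concentration-response used eight points up to 100 uM, vehicle 0.5% DMSO.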

[13] = read-out: Bcl-2 (BID) gene, BID (gene 637); experiment: LTEA_HepaRG_BID: Life Technologies and Expression Analysis (LTEA) Assay for Bcl-2 (BID) gene using HepaRG (AID 2283476)
Summary of the method: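 Gain or loss of BID expression is fitted relative to 0.5% DMSO vehicle. Human HepaRG liver cells received a 48 h chemical exposure over an eight-point concentration range.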

[14] = read-out: Caspase-3 (Homo sapiens) (UniProt P42574); experiment: LTEA_HepaRG_CASP3: Life Technologies and Expression Analysis (LTEA) Assay for cysteine-aspartic acid protease (CASP3) using HepaRG (AID 2283477)
Summary of the method: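 Read-out is CASP3 mRNA level by TaqMan qRT-PCR in human HepaRG cells after 48 h chemical exposure. Eight half-log concentrations topping at 100 uM were tested in 0.5% DMSO; gain or loss was fitted relative to DMSO.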

[15] = read-out: Cytochrome P450 (CYP24A1), CYP24A1 (gene 1591); experiment: LTEA_HepaRG_CYP24A1: Life Technologies and Expression Analysis (LTEA) Assay for Cytochrome P450 (CYP24A1) using HepaRG (AID 2283478)
Summary of the method: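 HepaRG, 48 h chemical exposure, 8-pt half-log CRC from 100 uM, 0.5% DMSO vehicle, duplicates. Endpoint: CYP24A1 mRNA by Fluidigm TaqMan qRT-PCR, normalized ACTB/GAPDH/POLR2A; gain/loss fit vs DMSO.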

[16] = read-out: Cytochrome P450 (CYP1A2), CYP1A2 (gene 1544); experiment: LTEA_HepaRG_CYP1A2: Life Technologies and Expression Analysis (LTEA) Assay for Cytochrome P450 (CYP1A2) using HepaRG (AID 2283479)
Summary of the method: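 CYP1A2 transcript induction or loss, quantified by Fluidigm qRT-PCR against three housekeeping genes, was fitted bidirectionally against 0.5% DMSO controls. Human HepaRG cells received eight half-log concentrations from 100 uM over 48 h.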

[17] = read-out: cysteine-aspartic acid protease (CASP8), CASP8 (gene 841); experiment: LTEA_HepaRG_CASP8: Life Technologies and Expression Analysis (LTEA) Assay for cysteine-aspartic acid protease (CASP8) using HepaRG (AID 2283480)
Summary of the method: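 Differentiated HepaRG cells in serum-free induction medium, 48 h exposure, eight-point half-log series from 100 uM in 0.5% DMSO, duplicates. CASP8 mRNA by qRT-PCR, normalized to ACTB, GAPDH, POLR2A; bidirectional fit versus DMSO.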

[18] = read-out: Cytochrome P450 (CYP2B6), CYP2B6 (gene 1555); experiment: LTEA_HepaRG_CYP2B6: Life Technologies and Expression Analysis (LTEA) Assay for Cytochrome P450 (CYP2B6) using HepaRG (AID 2283481)
Summary of the method: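 HepaRG cells plated 48 h, switched to serum-free induction medium, then dosed 48 h (8 points, half-log from 100 uM, 0.5% DMSO). RNA isolated; CYP2B6 expression measured by qRT-PCR; gain or loss fitted relative to DMSO.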

[19] = read-out: Cytochrome P450 2C19 (Homo sapiens) (UniProt P33261); experiment: LTEA_HepaRG_CYP2C19: Life Technologies and Expression Analysis (LTEA) Assay for CYP2C19 using HepaRG (AID 2283482)
Summary of the method: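 Transcript levels of CYP2C19 were quantified by qRT-PCR after HepaRG cells were treated for 48 hours with test chemicals up to 100 uM (eight half-log concentrations, 0.5% DMSO vehicle). Gain or loss of signal was fitted relative to DMSO.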

[20] = read-out: Bcl-2 (BAX) gene, BAX (gene 581); experiment: LTEA_HepaRG_BAX: Life Technologies and Expression Analysis (LTEA) Assay for Bcl-2 (BAX) gene using HepaRG (AID 2283470)
Summary of the method: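 Concentration-response endpoint fitted in both directions relative to 0.5% DMSO vehicle. Human HepaRG cultures receive test chemicals for 48 h at up to 100 uM; BAX mRNA is quantified by qRT-PCR against housekeeping genes.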

Measured: AC50

Chain of Broad substrate specificity ATP-binding cassette transporter ABCG2 (Homo sapiens) (Q9UNQ0 whole entry, looked up): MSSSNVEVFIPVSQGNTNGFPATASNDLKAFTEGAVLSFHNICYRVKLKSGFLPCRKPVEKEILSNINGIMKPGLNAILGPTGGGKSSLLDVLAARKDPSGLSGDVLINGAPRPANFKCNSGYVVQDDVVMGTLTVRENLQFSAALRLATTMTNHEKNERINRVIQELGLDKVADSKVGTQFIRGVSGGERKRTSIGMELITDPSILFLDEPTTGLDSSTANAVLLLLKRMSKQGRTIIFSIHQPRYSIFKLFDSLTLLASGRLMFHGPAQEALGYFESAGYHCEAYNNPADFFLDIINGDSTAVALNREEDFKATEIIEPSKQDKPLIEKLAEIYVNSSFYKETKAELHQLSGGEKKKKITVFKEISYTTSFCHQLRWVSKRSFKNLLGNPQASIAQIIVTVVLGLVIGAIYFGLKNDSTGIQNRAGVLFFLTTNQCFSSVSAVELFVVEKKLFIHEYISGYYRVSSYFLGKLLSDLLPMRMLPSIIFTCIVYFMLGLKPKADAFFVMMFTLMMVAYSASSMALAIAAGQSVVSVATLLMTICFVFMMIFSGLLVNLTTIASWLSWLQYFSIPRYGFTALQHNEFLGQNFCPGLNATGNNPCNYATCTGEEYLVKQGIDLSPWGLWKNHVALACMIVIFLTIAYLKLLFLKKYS
Chain of Apoptosis regulator Bcl-2 (Homo sapiens) (P10415 whole entry, looked up): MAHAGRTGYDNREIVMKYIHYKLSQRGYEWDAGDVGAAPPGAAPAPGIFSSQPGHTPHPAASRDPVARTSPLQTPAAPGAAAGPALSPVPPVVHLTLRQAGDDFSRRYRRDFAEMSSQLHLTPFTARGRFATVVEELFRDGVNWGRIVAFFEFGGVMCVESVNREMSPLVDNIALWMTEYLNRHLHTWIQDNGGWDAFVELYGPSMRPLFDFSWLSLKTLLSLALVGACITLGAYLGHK
Chain of Caspase-3 (Homo sapiens) (P42574 whole entry, looked up): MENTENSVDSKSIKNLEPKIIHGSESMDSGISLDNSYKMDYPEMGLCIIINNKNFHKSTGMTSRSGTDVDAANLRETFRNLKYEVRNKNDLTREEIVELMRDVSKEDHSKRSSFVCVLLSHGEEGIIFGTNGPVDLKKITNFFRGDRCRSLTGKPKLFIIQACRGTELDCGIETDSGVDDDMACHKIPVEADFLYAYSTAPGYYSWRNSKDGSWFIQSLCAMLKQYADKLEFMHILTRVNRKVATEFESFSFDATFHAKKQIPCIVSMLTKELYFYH
Chain of Cytochrome P450 2C19 (Homo sapiens) (P33261 whole entry, looked up): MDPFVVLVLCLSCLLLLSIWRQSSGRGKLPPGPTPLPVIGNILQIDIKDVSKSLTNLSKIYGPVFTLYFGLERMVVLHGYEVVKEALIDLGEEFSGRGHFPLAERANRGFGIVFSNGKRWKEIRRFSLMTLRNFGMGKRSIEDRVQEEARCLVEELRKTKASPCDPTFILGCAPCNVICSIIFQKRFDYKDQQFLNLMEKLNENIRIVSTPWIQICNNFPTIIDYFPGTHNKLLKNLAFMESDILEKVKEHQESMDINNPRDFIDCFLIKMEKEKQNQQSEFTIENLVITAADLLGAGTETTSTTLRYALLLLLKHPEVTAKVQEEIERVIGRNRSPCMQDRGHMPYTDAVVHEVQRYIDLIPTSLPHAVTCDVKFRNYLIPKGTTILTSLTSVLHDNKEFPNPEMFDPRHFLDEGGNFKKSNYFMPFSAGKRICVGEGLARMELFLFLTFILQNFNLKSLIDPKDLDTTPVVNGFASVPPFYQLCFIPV

Fc1ccccc1[C@@H](F)COC1CCC(Nc2ncnc3[nH]ncc23)CC1 (some centres undefined)
active: [1] 71.1 µM | [2] 65.4 µM | [5] 34.1 µM | [6] 23.1 µM | [8] 50 µM | [9] 27.2 µM | [11] 50 µM | [12] 30.7 µM | [14] 24.9 µM | [16] 29.1 µM | [18] 30.9 µM | [19] 67.9 µM
inactive: [3] | [4] | [7] | [10] | [13] | [15] | [17]

O=C(CCCCCCCCc1cccnc1)N1CCC(C=C(c2ccccc2)c2ccccc2)CC1
active: [1] 14.3 µM | [3] 13.2 µM | [5] 50 µM | [20] 30.9 µM | [9] 24.3 µM | [10] 27.3 µM | [11] 29.6 µM | [12] 16.6 µM | [14] 61.9 µM | [16] 17 µM | [18] 12.3 µM | [19] 34.9 µM
inactive: [2] | [4] | [7] | [8] | [13] | [15] | [17]

Cn1cnc([N+](=O)[O-])c1Sc1ncnc2nc[nH]c12
active: [1] 11.2 µM | [9] 5.38 µM | [10] 7.34 µM | [11] 15.8 µM | [16] 0.9 µM | [18] 5.23 µM
not listed: [12] | [19] | [20]
inactive: all other assays above

Nc1cccc(N)c1
active: [16] 33 µM
not listed: [6]
inactive: all other assays above
